Results reported in article PMC7819943, “Rice protein-binding microarrays: a tool to detect cis-acting elements near promoter regions in rice”.
Whole data set: some 68,000 sequences, median “fluorescence intensity (a.u.)” near 9,100, cut for the highest 2% near 16,000. What follows is part of a selection rich in the highest values, with near analogues and random picks from the rest.

The sequences below were run against OsWRKY34 (Oryza sativa, UniProt Q0JBA9 1-250) (assay: protein-binding microarray (RPBM); PBS, 2% BSA, 51.3 ng/ul salmon testes DNA, 50 uM zinc acetate, 200 nM TF, 25 C, 1 h; high values mean tight binding). Details: protein: recombinant; tags: N-terminal polyhistidine and DsRed monomer fusion (pET32a); label: CyDye5-dUTP incorporated in the synthesized complementary strand; 3' TTTTT single-stranded linker to array surface; dsDNA, one strand shown.
Chain of OsWRKY34 (Q0JBA9 entry or part of it): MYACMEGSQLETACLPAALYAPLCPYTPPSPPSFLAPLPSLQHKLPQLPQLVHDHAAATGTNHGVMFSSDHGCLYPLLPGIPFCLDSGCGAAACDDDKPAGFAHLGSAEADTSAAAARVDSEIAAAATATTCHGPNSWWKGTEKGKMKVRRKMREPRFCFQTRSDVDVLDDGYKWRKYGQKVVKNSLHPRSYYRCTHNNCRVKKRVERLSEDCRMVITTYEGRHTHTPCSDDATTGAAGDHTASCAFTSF
How it was run: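 For the binding signal, per-feature fluorescence intensity was read in arbitrary units on an Axon 4000B scanner. Before scanning, a 2% BSA-blocked custom Agilent array made double-stranded with Cy5-dUTP was washed after 1 h at 25 °C with 200 nM protein and 50 µM zinc acetate. The proteins were Ni–NTA-purified transcription factors with N-terminal polyhistidine and DsRed fusions, expressed in E. coli BL21-CodonPlus.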

Sequence	binding signal
ACACCATGTTTCCACATTGCATTTCCTTCTGTTTTTTCTTCGGAGTCACCTAGTGCAG	17600 fluorescence intensity (a.u.)
CAACGGCGAATCAACGCCCGAACCGACTCTTTTATCTTTTCGGAGTCACCTAGTGCAG	9920 fluorescence intensity (a.u.)
TTCGTTTGACTTTTGCCGTTTCAAATTTGAATTCTCGAAACGGAGTCACCTAGTGCAG	9080 fluorescence intensity (a.u.)
TGATATGTTGGTGAATGGTAATTTTTTGGGTTGATATATTCGGAGTCACCTAGTGCAG	11200 fluorescence intensity (a.u.)
CGTTTCTCTTTCTTTCTTCCCTTCGGTTTCTCCTCCTCTCCGGAGTCACCTAGTGCAG	10600 fluorescence intensity (a.u.)
CGCTGTTGACTTTTTTAAAAATGTTTGACCGTTCATCTTACGGAGTCACCTAGTGCAG	33600 fluorescence intensity (a.u.)
GGCCGAGCAGGTCTCCCGCGCCTTCGACATCCCTCTGCCACGGAGTCACCTAGTGCAG	8600 fluorescence intensity (a.u.)
GCCGTCCGCCGTGAGCCGGTGCTGTCCACGACGTCGTCTTCGGAGTCACCTAGTGCAG	9640 fluorescence intensity (a.u.)
CGGGGATGGAGGTGGTGGTGAGGCTGGCGACGGCGGGCCGCGGAGTCACCTAGTGCAG	12100 fluorescence intensity (a.u.)
TAAATATTTGACACCGTTGACTTTTTACACATATTTGACCCGGAGTCACCTAGTGCAG	35100 fluorescence intensity (a.u.)
TATTGTATTGGGTTGGGCCTTTGTGGTTGTCTAATGAAGTCGGAGTCACCTAGTGCAG	22300 fluorescence intensity (a.u.)
GAGGTGACGCTGCCGCCGGCGGTGGGCGGAGTGGGAGGGGCGGAGTCACCTAGTGCAG	8390 fluorescence intensity (a.u.)
GAGTTTTTACTTTGTAATGTTTGACCACTCGTCTTATTCACGGAGTCACCTAGTGCAG	8880 fluorescence intensity (a.u.)
GATGACGTTGTTAACTTTTTATCACACGTTTGACCATTCGCGGAGTCACCTAGTGCAG	8510 fluorescence intensity (a.u.)
TTTCGACTAACGTTTGACCATTCGTTTTATTCAAAATTTTCGGAGTCACCTAGTGCAG	8880 fluorescence intensity (a.u.)
CTTATTTCAAATGTGTGGGTATACATATGTGCACATATATCGGAGTCACCTAGTGCAG	8440 fluorescence intensity (a.u.)
GGGAGTAGTATTGATTTGACCATCGTTGACCAAGAATAAGCGGAGTCACCTAGTGCAG	17400 fluorescence intensity (a.u.)
AATCTTTTATACATATAATCCCTCCGTTTCTAAATATTTACGGAGTCACCTAGTGCAG	8110 fluorescence intensity (a.u.)
CTAGGAGGAGGATTAGTTCTTGCGCATCGCTTCTGAGCTCCGGAGTCACCTAGTGCAG	8200 fluorescence intensity (a.u.)
CTCGCGCGTGCCCGCCTCTGCTGTTCTTTCTCTCGCCCTCCGGAGTCACCTAGTGCAG	11400 fluorescence intensity (a.u.)
GTGCGTGGGGCGAAGGGAGGGGAAGAAGAAGAAGGAGAAGCGGAGTCACCTAGTGCAG	8080 fluorescence intensity (a.u.)
TGGCCGCGGCTGCTGCTGAGTGTGGTGGTGGTGGGAGGCACGGAGTCACCTAGTGCAG	8880 fluorescence intensity (a.u.)
CGTCGTTGACTTTTTTAAACATATTTGACCGTTCGTCTTACGGAGTCACCTAGTGCAG	17100 fluorescence intensity (a.u.)

Sequence	binding signal
GGCGCCGGCGCTAGCGCCCACGTCGGGGTTGGGGTTGGGGCGGAGTCACCTAGTGCAG	16600 fluorescence intensity (a.u.)
TCGATCGGTTGGTTGGTTGGTTTTGTTGGATTTTTTTCCTCGGAGTCACCTAGTGCAG	18700 fluorescence intensity (a.u.)
TATTTGACGTCGTTGACTTTTTAAAACATGTTTGACCATTCGGAGTCACCTAGTGCAG	30200 fluorescence intensity (a.u.)
GTGATTGGATGGGTAGTGGAGACAGGTGGGAAAAATGAATCGGAGTCACCTAGTGCAG	8510 fluorescence intensity (a.u.)
TTCACTTTCACCTCGCCGTCTTGGTTGTCTTGCCGTCTTTCGGAGTCACCTAGTGCAG	20200 fluorescence intensity (a.u.)
TCCAGCTGCTTGCTTCTCTCTCTCTCTTCTCTTGAGCATCCGGAGTCACCTAGTGCAG	9650 fluorescence intensity (a.u.)
ACCACGTCCCTTTCCATTTTCCCTTGTTTTTTTTCCTCCTCGGAGTCACCTAGTGCAG	11200 fluorescence intensity (a.u.)
GTGGTTGATTTGACCTTTTACATTGTACAGATGGTATTGGCGGAGTCACCTAGTGCAG	8480 fluorescence intensity (a.u.)
TTGGTGCTGTTGGTGCGTGGGTGGTGGTATAATTTTCTTTCGGAGTCACCTAGTGCAG	11900 fluorescence intensity (a.u.)
AGGTCATCGCAGGGCTCCTCTCCATCGCAGCCGCTCCAGCCGGAGTCACCTAGTGCAG	8910 fluorescence intensity (a.u.)
TTTTCTCACATGTTTGACCATTCGTCTTATTCAAAAATTTCGGAGTCACCTAGTGCAG	9990 fluorescence intensity (a.u.)
CATGTGCTAAAAAGTCAACGGTATCAAACATTTTTAAACGCGGAGTCACCTAGTGCAG	15800 fluorescence intensity (a.u.)
ATCCCCACCGTTGACCGAAGTTGACCTCCAAGAATCCTGACGGAGTCACCTAGTGCAG	13800 fluorescence intensity (a.u.)
CCCTAAACAGGTCAACCTCAGGTGTTGACTAGAGTACTAGCGGAGTCACCTAGTGCAG	8290 fluorescence intensity (a.u.)
ATTTCACATGGCAAGATCCACGATGACTGAATTATCACACCGGAGTCACCTAGTGCAG	8200 fluorescence intensity (a.u.)
TGCCTGTAGTGGCGGTTGGGGATGCGGATAAGGCGAGGGGCGGAGTCACCTAGTGCAG	14500 fluorescence intensity (a.u.)
GAGAAGAGGAGAGAGAGTGAGAGTGGGCGACAATTTTATCCGGAGTCACCTAGTGCAG	64200 fluorescence intensity (a.u.)
ATCTGCCTAACGTAAAATGCACTATATTCTGTTTTGTTCTCGGAGTCACCTAGTGCAG	8370 fluorescence intensity (a.u.)
GACACCGTTGACTTTTTAAGTACGTGTTTGACCATTCGTCCGGAGTCACCTAGTGCAG	43700 fluorescence intensity (a.u.)
TTTCTTAGCTATGTCCTAATTTATTACTGTGCATGTTTCTCGGAGTCACCTAGTGCAG	10900 fluorescence intensity (a.u.)
CTCCTCAGCTAGTTGCTTGTCCCACACCACATCTTTCTTTCGGAGTCACCTAGTGCAG	12900 fluorescence intensity (a.u.)
CATTTCTTATTTTGTTTTTGGGCTTTGATGTTTGGTTTCTCGGAGTCACCTAGTGCAG	8740 fluorescence intensity (a.u.)
